Laboratory results taken from ChEMBL document CHEMBL3988442, “University of Dundee, Small-Polar-MMV Screening Library” (2021).
For part of these data: Potency and affinity values are given separately.

Key:
Design in all cases: scale not given: direction of the effect not stated beside the values
[1] = biological target: Protein translocase subunit SecA (Escherichia coli (strain K12)) (UniProt P10408); test: Assay to Identify E. coli SecA ATPase Inhibitors; format: functional; conditions: 30 µM
[2] = biological target: T1, Ubiquitin-activating enzyme e1, putative (Leishmania donovani (strain BPK282A1)) (UniProt E9BSI1); test: Leishmania donovani Ubiquitin Activating Enzyme (LdE1); format: functional; conditions: 30 µM
T1 sequence (whole entry): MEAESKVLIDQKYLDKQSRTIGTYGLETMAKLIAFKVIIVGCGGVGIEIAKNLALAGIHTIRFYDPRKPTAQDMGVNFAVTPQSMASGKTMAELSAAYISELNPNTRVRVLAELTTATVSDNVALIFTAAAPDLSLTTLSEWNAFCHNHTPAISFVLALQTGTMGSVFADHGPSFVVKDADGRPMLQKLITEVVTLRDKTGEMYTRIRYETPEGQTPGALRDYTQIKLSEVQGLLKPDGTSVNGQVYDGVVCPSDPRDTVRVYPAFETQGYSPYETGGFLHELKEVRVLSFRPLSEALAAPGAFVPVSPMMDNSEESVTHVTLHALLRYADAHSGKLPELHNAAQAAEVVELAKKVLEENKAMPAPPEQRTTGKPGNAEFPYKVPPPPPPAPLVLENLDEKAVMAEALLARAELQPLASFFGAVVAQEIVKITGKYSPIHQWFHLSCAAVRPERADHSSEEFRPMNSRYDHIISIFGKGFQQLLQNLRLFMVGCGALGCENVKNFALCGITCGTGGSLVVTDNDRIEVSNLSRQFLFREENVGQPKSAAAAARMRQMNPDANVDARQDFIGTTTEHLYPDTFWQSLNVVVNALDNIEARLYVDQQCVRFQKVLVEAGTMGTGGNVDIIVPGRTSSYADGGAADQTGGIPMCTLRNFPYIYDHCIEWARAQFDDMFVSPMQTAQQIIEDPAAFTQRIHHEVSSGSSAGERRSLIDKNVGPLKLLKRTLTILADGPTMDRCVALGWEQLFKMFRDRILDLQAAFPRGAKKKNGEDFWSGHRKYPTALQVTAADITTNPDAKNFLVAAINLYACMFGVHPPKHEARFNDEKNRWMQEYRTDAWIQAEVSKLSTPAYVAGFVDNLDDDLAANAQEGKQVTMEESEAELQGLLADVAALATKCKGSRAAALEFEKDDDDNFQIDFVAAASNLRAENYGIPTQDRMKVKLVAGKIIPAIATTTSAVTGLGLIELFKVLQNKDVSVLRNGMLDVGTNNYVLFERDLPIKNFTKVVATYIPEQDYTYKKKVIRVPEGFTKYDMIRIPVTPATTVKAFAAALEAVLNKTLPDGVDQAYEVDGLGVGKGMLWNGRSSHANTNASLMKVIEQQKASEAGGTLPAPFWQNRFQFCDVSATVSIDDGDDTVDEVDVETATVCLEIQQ

[3] = biological target: AMP-activated protein kinase, AMPK (Homo sapiens) (UniProt P54646+O43741+P54619+Q9UGJ0+Q9Y478+Q13131+Q9UGI9); test: AMP-dependent Kinase enzyme assay. An in vitro enzyme assay that detects ADP turnover that is directly proportional to AMPK activity. This uses naive AMPK that is activated during the assay with MK-8722; format: functional; conditions: 30 µM
[4] = biological target: Sialic acid-binding Ig-like lectin 9 (Homo sapiens) (UniProt Q9Y336); test: Hs-Siglec9 ALPHAscreen SOP 20170721; conditions: 10 µM
Sequence of Sialic acid-binding Ig-like lectin 9 (Homo sapiens) (Q9Y336 whole entry): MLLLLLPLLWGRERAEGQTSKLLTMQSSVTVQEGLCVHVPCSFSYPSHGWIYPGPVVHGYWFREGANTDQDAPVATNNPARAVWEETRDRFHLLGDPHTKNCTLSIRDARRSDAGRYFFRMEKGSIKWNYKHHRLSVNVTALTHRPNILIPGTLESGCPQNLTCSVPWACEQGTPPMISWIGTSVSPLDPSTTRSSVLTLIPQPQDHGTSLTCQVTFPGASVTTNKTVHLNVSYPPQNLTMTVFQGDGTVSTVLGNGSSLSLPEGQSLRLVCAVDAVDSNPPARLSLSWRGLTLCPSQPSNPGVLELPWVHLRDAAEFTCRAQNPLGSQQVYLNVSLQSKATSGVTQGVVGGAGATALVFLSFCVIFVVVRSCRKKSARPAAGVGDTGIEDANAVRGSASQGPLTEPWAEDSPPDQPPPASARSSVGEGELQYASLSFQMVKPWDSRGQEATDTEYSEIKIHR

Trypanosoma cruzi = test: Trypanosoma cruzi phosphomannomutase and mannose-1-phosphate guanylyltransferase assay; format: functional; conditions: 10 µM
[5] = biological target: T2, Arginase-2, mitochondrial (Homo sapiens) (UniProt P78540); test: in vitro enzyme assay to detect the production of urea directly proportional to the activity of Arginase II; format: functional; conditions: 33.3 µM; further: in the data most compounds retested in dose-response had high values
T2 sequence (whole entry): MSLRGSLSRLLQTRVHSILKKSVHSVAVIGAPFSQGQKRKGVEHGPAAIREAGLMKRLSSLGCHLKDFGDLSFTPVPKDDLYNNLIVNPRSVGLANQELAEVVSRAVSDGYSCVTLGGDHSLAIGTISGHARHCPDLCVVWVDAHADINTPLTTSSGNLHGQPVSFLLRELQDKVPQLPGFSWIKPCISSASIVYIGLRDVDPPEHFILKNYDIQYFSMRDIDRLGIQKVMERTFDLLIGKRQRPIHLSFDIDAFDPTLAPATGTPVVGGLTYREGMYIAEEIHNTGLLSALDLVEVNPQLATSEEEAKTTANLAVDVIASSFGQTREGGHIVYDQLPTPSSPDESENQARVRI

[6] = biological target: T3, Proteasome subunit beta (Trypanosoma cruzi) (UniProt O96673); test: Trypanosoma cruzi proteasome chymotrypsin-like activity (TcProtChymo) assay.; further: in the data most compounds retested in dose-response had high values; format: functional; conditions: 9.37 µM
T3 sequence (whole entry): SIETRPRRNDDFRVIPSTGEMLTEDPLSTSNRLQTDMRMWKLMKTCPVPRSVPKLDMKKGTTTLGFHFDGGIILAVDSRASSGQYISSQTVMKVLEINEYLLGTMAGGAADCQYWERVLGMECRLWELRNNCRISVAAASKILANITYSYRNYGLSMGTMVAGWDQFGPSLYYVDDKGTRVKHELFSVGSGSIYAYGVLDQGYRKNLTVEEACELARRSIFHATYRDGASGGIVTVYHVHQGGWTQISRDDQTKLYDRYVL

Homo sapiens = species on record: Homo sapiens; test: To identify inhibition of the IFN signalling (Jak-Stat) pathway via expression of an eGFP reporter gene under the control of an IFN-stimulated response element (ISRE) containing MxA promoter.; format: functional; conditions: 30 µM
[7] = biological target: T4, Tyrosyl-tRNA synthetase, putative (Trypanosoma cruzi (strain CL Brener)) (UniProt Q4DSP6); test: Trypanosoma cruzi tyrosyl tRNA synthetase (TcYRS) _High Tyrosine SOP; format: functional; conditions: 30 µM; further: in the data most compounds retested in dose-response had high values
T4 sequence (whole entry): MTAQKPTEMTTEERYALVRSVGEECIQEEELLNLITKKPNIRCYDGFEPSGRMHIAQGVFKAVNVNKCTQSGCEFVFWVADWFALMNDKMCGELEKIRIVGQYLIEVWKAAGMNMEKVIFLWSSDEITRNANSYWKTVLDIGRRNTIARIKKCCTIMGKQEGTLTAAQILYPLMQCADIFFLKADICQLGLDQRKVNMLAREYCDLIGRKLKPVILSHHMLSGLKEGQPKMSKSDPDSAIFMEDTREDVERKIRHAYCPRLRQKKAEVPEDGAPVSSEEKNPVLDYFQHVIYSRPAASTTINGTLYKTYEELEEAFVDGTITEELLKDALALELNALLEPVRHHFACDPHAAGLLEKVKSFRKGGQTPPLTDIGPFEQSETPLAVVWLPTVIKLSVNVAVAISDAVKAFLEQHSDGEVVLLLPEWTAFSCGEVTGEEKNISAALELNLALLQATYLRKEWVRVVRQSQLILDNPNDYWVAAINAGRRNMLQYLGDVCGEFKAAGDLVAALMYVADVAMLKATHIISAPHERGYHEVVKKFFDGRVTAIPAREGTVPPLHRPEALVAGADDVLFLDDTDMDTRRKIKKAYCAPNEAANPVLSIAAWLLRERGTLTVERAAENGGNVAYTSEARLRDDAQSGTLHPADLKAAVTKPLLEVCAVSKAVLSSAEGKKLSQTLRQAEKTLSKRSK

[8] = biological target: T4, Tyrosyl-tRNA synthetase, putative (Trypanosoma cruzi (strain CL Brener)); test: Trypanosoma cruzi tyrosyl tRNA synthetase (TcYRS) SOP; format: functional; conditions: 30 µM
[9] = biological target: Chromo domain-containing protein 1 (Saccharomyces cerevisiae (strain ATCC 204508 / S288c) (Baker's yeast)) (UniProt P32657); test: ScCHD-1 Enzyme Inhibition Assay; format: functional; conditions: 30 µM; further: in the data most compounds retested in dose-response had high values
Sequence of Chromo domain-containing protein 1 (Saccharomyces cerevisiae (strain ATCC 204508 / S288c) (Baker's yeast)) (P32657 whole entry, the tested form may be a part): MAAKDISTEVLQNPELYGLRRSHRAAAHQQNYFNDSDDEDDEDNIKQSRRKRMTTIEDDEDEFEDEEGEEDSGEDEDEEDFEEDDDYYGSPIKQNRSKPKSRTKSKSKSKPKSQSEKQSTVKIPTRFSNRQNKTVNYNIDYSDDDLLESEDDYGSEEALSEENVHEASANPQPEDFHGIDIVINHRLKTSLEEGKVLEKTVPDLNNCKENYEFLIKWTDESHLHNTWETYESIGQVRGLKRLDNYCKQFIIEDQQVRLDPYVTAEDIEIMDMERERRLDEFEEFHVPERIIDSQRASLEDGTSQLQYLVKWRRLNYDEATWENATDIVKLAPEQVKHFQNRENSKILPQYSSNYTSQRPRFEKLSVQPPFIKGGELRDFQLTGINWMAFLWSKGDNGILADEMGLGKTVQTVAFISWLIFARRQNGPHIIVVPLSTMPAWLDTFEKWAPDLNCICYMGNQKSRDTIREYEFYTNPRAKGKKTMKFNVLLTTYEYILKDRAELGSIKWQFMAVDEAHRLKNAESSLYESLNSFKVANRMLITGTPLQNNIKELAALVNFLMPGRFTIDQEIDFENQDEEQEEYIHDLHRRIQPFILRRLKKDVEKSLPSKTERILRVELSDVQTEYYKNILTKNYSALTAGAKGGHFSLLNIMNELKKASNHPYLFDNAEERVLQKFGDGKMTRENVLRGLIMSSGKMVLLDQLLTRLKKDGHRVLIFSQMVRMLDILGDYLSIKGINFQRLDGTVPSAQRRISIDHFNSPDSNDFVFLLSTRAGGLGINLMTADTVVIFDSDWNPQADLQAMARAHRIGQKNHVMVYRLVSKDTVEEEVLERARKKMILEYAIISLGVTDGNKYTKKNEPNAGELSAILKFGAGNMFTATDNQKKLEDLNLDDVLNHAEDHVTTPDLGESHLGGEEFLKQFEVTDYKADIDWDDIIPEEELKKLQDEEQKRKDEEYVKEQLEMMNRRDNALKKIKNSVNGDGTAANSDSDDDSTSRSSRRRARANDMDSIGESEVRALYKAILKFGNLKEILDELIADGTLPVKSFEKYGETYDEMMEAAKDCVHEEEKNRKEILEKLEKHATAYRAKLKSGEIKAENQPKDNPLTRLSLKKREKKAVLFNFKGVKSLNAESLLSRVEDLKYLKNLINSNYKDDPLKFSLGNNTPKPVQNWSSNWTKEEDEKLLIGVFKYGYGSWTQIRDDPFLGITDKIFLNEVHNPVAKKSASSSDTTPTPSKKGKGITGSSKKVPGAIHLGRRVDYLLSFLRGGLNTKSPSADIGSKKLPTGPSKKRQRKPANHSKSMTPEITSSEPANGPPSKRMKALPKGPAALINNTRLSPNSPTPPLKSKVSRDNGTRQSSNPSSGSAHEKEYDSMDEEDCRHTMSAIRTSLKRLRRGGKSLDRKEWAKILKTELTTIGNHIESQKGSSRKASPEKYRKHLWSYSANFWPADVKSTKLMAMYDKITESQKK

Sequence of Protein translocase subunit SecA (Escherichia coli (strain K12)) (P10408 whole entry): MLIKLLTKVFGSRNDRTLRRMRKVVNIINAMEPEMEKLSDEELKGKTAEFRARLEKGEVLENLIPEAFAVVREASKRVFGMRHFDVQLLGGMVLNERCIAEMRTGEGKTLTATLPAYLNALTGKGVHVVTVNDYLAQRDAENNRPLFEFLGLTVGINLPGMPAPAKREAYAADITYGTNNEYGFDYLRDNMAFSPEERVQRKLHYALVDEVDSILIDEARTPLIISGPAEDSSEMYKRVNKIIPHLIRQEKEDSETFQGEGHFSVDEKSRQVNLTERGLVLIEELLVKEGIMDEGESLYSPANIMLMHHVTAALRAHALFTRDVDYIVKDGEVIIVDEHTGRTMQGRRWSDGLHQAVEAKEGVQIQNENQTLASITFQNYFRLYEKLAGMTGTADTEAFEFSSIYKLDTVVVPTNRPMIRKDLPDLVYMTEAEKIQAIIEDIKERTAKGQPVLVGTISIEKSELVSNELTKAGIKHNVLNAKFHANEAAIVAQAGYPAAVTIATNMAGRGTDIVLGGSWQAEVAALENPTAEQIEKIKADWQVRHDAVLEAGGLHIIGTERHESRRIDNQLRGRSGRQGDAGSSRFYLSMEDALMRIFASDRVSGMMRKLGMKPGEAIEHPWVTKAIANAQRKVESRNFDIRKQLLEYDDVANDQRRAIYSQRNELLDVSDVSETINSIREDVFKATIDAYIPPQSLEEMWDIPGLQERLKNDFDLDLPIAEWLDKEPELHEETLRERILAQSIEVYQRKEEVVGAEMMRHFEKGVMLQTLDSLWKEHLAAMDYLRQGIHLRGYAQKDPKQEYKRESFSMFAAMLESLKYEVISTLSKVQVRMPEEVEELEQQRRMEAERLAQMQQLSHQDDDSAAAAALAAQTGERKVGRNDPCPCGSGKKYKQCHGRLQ

Row | SMILES | Percent Effect [1] | Percent Effect [2] | Percent Effect [3] | Percent Effect [4] | Percent Effect (Trypanosoma cruzi) | Percent Effect [5] | Percent Effect [6] | Percent Effect (Homo sapiens) | Percent Effect [7] | Percent Effect [8] | Percent Effect [9]
1 | CC(=O)N1CCC2(CC1)CC(Oc1ccccc1)CO2 (stereo unspecified) | 1.79% | 2.74% | 2.24% | 9.38% | -4.17% | -1.2% | 19.6% | 1.3% | 6.25% | 8.64% | 3.27%
2 | Cc1cccnc1NC(=O)NC(C)Cn1cccn1 (stereo unspecified) | -8.41% | 10.4% | 7.9% | 3.8% | -5.62% | 1.78% | 0.845% | 23.3% | 3.88% | 2.44% | -4.43%
3 | COCC(=O)N1CCCn2c(CN3CCCCC3)nnc2C1 | -0.412% | 11% | 1.87% | 4.92% | -5.95% | -2.4% | 22.7% | 24% | 7.29% | 11.1% | -5.31%
4 | O=c1ccc2c(n1CCN1CCCC1)CCN(Cc1ccoc1)CC2 | -1.68% | 8.22% | -4.13% | 13.3% | 7.94% | -9.58% | 10.7% | 19.6% | 8.33% | 13.6% | -2.06%
5 | Cn1cc(C(=O)CC2CCCN2C(=O)c2n[nH]c3ccccc23)cn1 (stereo unspecified) | -2.35% | 1.27% | 3.62% | 0.382% | 2.56% | 1.94% | 7.03% | -8.13% | 7.29% | 2.53% | -9.86%
6 | Cc1ccc(N2CCC3(CC2)CC(OCC(=O)N(C)C)CO3)nn1 (stereo unspecified) | -2.67% | 5.41% | 1.03% | -1.72% | -0.684% | 2.23% | 14.9% | -14.6% | 2.16% | 12.8% | 2.16%
